Data published in PubChem BioAssay.
Calls of active or inactive are those of the source. Unless noted, no rule for the calls is given here.

Experiments:
[1] = HepG2 liver cancer cell viability effects, profiling panel, resazurin fluorescence, 24 h, PK04 Diversity Set (AID 1172); conditions: higher = more signal
[2] = basal S. cerevisiae growth modulation, no modifier, primary screen, OD600, strain BY4716, 24 h, basal condition (AID 1173); conditions: OD600, 24 h, higher = more signal, called active from +8 up or from −8 down
[3] = MM1S myeloma cell viability, profiling panel, resazurin fluorescence, basal, 24 h, PK04 Diversity Set (AID 1174); conditions: higher = more signal, called active from +8 up or from −8 down;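 also: MM1S multiple myeloma cell line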
[4] = biological target: Dihydroorotate dehydrogenase (quinone), mitochondrial (Plasmodium falciparum (isolate 3D7)) (UniProt Q08210); test: PfDHODH enzyme inhibitors, primary screen, biochemical, C-terminal His tag, absorbance 600 nm (AID 1175); conditions: DCIP absorbance 600 nm, higher = more signal, called active from +8 up or from −8 down;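 also: recombinant parasite enzyme with a five histidine tag at its C terminus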
Dihydroorotate dehydrogenase (quinone), mitochondrial (Plasmodium falciparum (isolate 3D7)), sequence (Q08210 whole entry, looked up): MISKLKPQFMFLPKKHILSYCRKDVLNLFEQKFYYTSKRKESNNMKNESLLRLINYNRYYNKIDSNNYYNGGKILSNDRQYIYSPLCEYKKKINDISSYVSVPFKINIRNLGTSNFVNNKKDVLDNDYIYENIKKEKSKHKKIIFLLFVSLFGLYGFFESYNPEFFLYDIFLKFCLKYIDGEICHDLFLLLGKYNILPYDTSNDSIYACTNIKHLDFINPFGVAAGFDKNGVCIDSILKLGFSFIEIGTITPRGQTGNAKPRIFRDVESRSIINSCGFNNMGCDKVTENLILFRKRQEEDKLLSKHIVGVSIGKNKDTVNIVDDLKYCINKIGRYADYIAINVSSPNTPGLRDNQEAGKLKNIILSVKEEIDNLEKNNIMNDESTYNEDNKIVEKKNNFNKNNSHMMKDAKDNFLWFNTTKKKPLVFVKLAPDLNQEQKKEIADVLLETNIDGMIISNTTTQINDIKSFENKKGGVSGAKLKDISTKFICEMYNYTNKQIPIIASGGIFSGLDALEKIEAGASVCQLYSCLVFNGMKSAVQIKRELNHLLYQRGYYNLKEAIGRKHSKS

[5] = P. aeruginosa biofilm formation inhibitors, primary screen, strain PAO1, LB-PBS medium, absorbance 600 nm (AID 1176); conditions: P. aeruginosa PAO1 growth/biofilm, A600, 12 h; higher = more signal
[6] = S. cerevisiae RM11-1a growth modifiers, primary screen, strain RM11-1a, OD600, basal, 24 h (AID 1177); conditions: OD600, 24 h, higher = more signal, called active from +8 up or from −8 down;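 also: cultures grown under basal conditions with no added stressor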
[7] = E. coli acrAB mutant growth effects, primary screen, E. coli filamentation inducers, strain DRC39, OD650, 24 h (AID 1178); conditions: higher = more signal, called active from +8 up or from −8 down;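 also: growth measured as culture turbidity by optical density at 650 nm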
[8] = E. coli acrAB mutant growth effects, primary screen, E. coli filamentation inducers, strain DRC39, OD650, 48 h (AID 1179);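 also: screen aims at cell division blockers that make cells filament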; conditions: E. coli DRC39 delta-acrAB growth, higher = more signal, called active from +8 up or from −8 down
[9] = RPMI8226 myeloma cell viability, profiling panel, resazurin fluorescence, basal, 24 h, PK04 Diversity Set (AID 1180); conditions: higher = more signal;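 also: RPMI8826 multiple myeloma cell line at 5000 cells per well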
[10] = biological target: E3 ubiquitin-protein ligase XIAP (Homo sapiens) (UniProt P98170); test: XIAP binders, primary screen, biophysical, small-molecule microarray, fluorescence 635 nm (AID 1181); conditions: small-molecule microarray binding, higher = more signal;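 also: score merges 667 nm emission and signal to noise over triplicate slides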
E3 ubiquitin-protein ligase XIAP (Homo sapiens), sequence (P98170 whole entry, looked up): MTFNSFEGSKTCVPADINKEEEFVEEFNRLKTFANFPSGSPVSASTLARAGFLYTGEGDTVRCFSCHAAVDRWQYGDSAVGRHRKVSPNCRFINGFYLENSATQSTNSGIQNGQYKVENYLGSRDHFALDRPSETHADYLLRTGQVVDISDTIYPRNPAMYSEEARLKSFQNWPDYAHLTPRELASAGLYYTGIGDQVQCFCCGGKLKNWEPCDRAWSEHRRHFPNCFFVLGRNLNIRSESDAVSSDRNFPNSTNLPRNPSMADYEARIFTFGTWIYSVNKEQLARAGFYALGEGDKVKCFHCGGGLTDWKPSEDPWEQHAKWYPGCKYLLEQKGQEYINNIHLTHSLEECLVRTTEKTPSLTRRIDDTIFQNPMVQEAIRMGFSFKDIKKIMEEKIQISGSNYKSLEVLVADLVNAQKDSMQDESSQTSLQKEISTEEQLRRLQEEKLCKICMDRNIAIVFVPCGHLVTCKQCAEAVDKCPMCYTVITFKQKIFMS

[11] = system: XIP peptide (Xip251-270) binding; test: small-molecule binders of XIP peptide, primary screen, biochemical, small-molecule microarray, fluorescence 635/667 nm, 0.1 µg/mL protein (AID 1182); conditions: fluorescent protein binding, 635 nm, higher = more signal, called active from +8 up or from −8 down
[12] = system: XIP peptide (Xip251-270); test: small-molecule binders of XIP peptide, primary screen, biochemical, small-molecule microarray, fluorescence 635/667 nm, 0.5 µg/mL protein (AID 1183); conditions: small-molecule microarray binding, fluorescence 635 nm; higher = more signal
[13] = Plasmodium falciparum growth inhibition, primary screen, strain 3D7, DAPI fluorescence, 100 nL (AID 1184);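 also: parasites grown inside human red blood cells in medium with human serum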; conditions: P. falciparum 3D7 growth, 3 d, higher = more signal
[14] = biological target: Homeobox protein Hox-A13 (Mus musculus) (UniProt Q62424); test: inhibitors of HoxA13-DNA binding, primary screen, biochemical, fluorescence polarization, labeled oligonucleotide (AID 1185); conditions: 15 min, higher = more signal, called active from +8 up or from −8 down
Homeobox protein Hox-A13 (Mus musculus), sequence (Q62424 whole entry, looked up): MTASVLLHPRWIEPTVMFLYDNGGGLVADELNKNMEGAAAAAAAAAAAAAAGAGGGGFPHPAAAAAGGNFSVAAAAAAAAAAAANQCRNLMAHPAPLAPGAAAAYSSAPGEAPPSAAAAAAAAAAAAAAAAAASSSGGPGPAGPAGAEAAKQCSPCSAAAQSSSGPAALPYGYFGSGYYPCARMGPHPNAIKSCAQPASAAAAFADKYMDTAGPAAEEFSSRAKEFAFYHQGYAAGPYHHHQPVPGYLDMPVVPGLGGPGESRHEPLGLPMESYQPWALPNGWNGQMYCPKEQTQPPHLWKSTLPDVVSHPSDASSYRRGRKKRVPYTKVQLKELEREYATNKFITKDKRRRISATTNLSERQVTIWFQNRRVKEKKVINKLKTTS

[15] = inhibitors of hydroxyurea-induced Chk1 phosphorylation, primary screen, imaging, HeLa, phospho-Chk1 antibody, percent positive cells (AID 1186); conditions: hydroxyurea-induced phospho-Chk1 immunofluorescence imaging, higher = more signal
[16] = inhibitors of hydroxyurea-induced Chk1 phosphorylation, primary screen, imaging, HeLa, phospho-Chk1 nuclear intensity (AID 1187); conditions: hydroxyurea-induced phospho-Chk1 immunofluorescence imaging, higher = more signal

C=CC[C@]1(C(N)=O)N=C(c2ccc(OCCCO)cc2)O[C@H]1c1ccccc1N=[N+]=[N-]
z-score [1]: 0.021
z-score [2]: -0.925 (inactive)
z-score [3]: -0.362 (inactive)
composite z-score [4]: 0.315 (inactive)
z-score [5]: 0.274 (inactive)
z-score [6]: 1.32 (inactive)
z-score [7]: 2.12 (inactive)
z-score [8]: 2 (inactive)
z-score [9]: -0.733
composite z-score [10]: 0.217
composite z-score [11]: 1.26 (inactive)
composite z-score [12]: 0.688
z-score [13]: -1.98
z-score [14]: -5.2 (inactive)
z-score [15]: -0.37 (inactive)
z-score [16]: -0.532 (inactive)

C=C1C(=O)C=C2CN(C(=O)c3ccccc3)[C@@](Cc3ccc(F)cc3)(C(=O)OC)[C@@H]12
z-score [1]: -6.48
z-score [2]: -11.8 (active)
z-score [3]: -9.98 (active)
composite z-score [4]: -1.67 (inactive)
z-score [5]: 0.439 (inactive)
z-score [6]: -2.19 (inactive)
z-score [7]: 0.322 (inactive)
z-score [8]: -1.8 (inactive)
z-score [9]: -7.28
composite z-score [10]: 0.154
composite z-score [11]: 0.741 (inactive)
composite z-score [12]: 0.459
z-score [13]: -1.59
z-score [14]: -4.76 (inactive)
z-score [15]: -2.23 (inactive)
z-score [16]: -3.76 (inactive)

C[C@]12C(=O)N(CCO)[C@@H]3C(=O)N(c4ccc(Cl)cc4)CC=CC31O[C@@H]1/C=C\CCCOC(=O)C12 (some centres undefined)
z-score [1]: -0.561
z-score [2]: 0.13 (inactive)
z-score [3]: -0.562 (inactive)
composite z-score [4]: -0.141 (inactive)
z-score [5]: -0.481 (inactive)
z-score [6]: 0.556 (inactive)
z-score [7]: -1.18 (inactive)
z-score [8]: -1.25 (inactive)
z-score [9]: -0.184
composite z-score [10]: -0.0746
composite z-score [11]: -0.0502 (inactive)
composite z-score [12]: 0.913
z-score [13]: -1.39
z-score [14]: -3.46 (inactive)
z-score [15]: 0.245 (inactive)
z-score [16]: 0.129 (inactive)

COCCOC(=O)N1C(=O)[C@@]2(c3cc(C#CCNC(N)=O)ccc31)[C@H](c1ccccc1OCCO)N1[C@H](c3ccccc3)[C@H](c3ccccc3)OC(=O)[C@H]1[C@@H]2C(=O)N1CCCCCCC1
z-score [1]: 0.875
z-score [2]: 1 (inactive)
z-score [3]: 0.723 (inactive)
composite z-score [4]: -0.321 (inactive)
z-score [5]: 2.91 (inactive)
z-score [6]: 1.09 (inactive)
z-score [7]: -0.256 (inactive)
z-score [8]: -0.276 (inactive)
z-score [9]: -0.55
composite z-score [10]: -0.0143
composite z-score [11]: 0.564 (inactive)
composite z-score [12]: 0.824
z-score [13]: -2.13
z-score [14]: 0.831 (inactive)
z-score [15]: -0.0593 (inactive)
z-score [16]: -0.191 (inactive)

COCCCNC(=O)[C@@]1(CCC(=O)OC(C)(C)C)N=C(c2ccc(OCCCO)cc2)O[C@H]1c1ccccc1
z-score [1]: -0.464
z-score [2]: 1.12 (inactive)
z-score [3]: 0.34 (inactive)
composite z-score [4]: -1.1 (inactive)
z-score [5]: -0.568 (inactive)
z-score [6]: 0.795 (inactive)
z-score [7]: 0.267 (inactive)
z-score [8]: 1.22 (inactive)
z-score [9]: 0.137
composite z-score [10]: -0.171
composite z-score [11]: 0.809 (inactive)
composite z-score [12]: 0.754
z-score [13]: -0.0488
z-score [14]: -4.75 (inactive)
z-score [15]: 0.185 (inactive)
z-score [16]: 0.633 (inactive)

COc1c(C)cc(-c2nc(-c3ccccc3)c3c(c2C)CO[Si]3(C(C)C)C(C)C)cc1C
z-score [1]: 1.16
z-score [2]: 0.709 (inactive)
z-score [3]: 0.032 (inactive)
composite z-score [4]: 0.08 (inactive)
z-score [5]: 0.845 (inactive)
z-score [6]: -0.0161 (inactive)
z-score [7]: 0.187 (inactive)
z-score [8]: 0.135 (inactive)
z-score [9]: 0.199
composite z-score [10]: 0.53
composite z-score [11]: 0.412 (inactive)
composite z-score [12]: -0.487
z-score [13]: -2.79
z-score [14]: -0.848 (inactive)
z-score [15]: 0.157 (inactive)
z-score [16]: 0.0254 (inactive)

[N-]=[N+]=NCc1ccccc1C[C@]1(C(=O)N2CCCCC2)COC(c2ccc(OCCCO)cc2)=N1
z-score [1]: 0.894
z-score [2]: -0.749 (inactive)
z-score [3]: -0.0967 (inactive)
composite z-score [4]: -0.0119 (inactive)
z-score [5]: 0.0405 (inactive)
z-score [6]: 2.36 (inactive)
z-score [7]: 1.4 (inactive)
z-score [8]: 0.815 (inactive)
z-score [9]: 0.791
composite z-score [10]: -0.0604
composite z-score [11]: -0.061 (inactive)
composite z-score [12]: 0.652
z-score [13]: -2.29
z-score [14]: -6.04 (inactive)
z-score [15]: -0.749 (inactive)
z-score [16]: -0.928 (inactive)

CCOC(=O)C1=CCC(c2ccncc2)N(S(=O)(=O)c2ccc(C)cc2)C1 (centres undefined)
z-score [1]: -0.226
z-score [2]: -0.867 (inactive)
z-score [3]: -1.14 (inactive)
composite z-score [4]: -1.2 (inactive)
z-score [5]: -0.433 (inactive)
z-score [6]: -0.364 (inactive)
z-score [7]: -0.0978 (inactive)
z-score [8]: 0.737 (inactive)
z-score [9]: -1.25
composite z-score [10]: -0.197
composite z-score [11]: 0.373 (inactive)
composite z-score [12]: 0.835
z-score [13]: -0.886
z-score [14]: -4.63 (inactive)
z-score [15]: 0.0325 (inactive)
z-score [16]: 0.104 (inactive)

C=CCC(OC(C)=O)[C@@H]1[C@@H](N(Cc2ccc(-c3ccccc3)cc2)C(=O)Cc2ccc(OC)cc2)c2cc(OCCCO)ccc2N1C(=O)Cc1ccc(OC)cc1 (some centres undefined)
z-score [1]: -0.626
z-score [2]: 0.118 (inactive)
z-score [3]: -0.622 (inactive)
composite z-score [4]: -0.0632 (inactive)
z-score [5]: 0.186 (inactive)
z-score [6]: -0.565 (inactive)
z-score [7]: -0.105 (inactive)
z-score [8]: -0.403 (inactive)
z-score [9]: -0.357
composite z-score [10]: -0.185
composite z-score [11]: 0.497 (inactive)
composite z-score [12]: -0.243
z-score [13]: -1.97
z-score [14]: -2.75 (inactive)
z-score [15]: 0.684 (inactive)
z-score [16]: 0.763 (inactive)
